Assay outcomes: PubChem BioAssay, National Center for Advancing Translational Sciences (NCATS)
KDM5B inhibitor: KDM5B demethylase inhibition; Q9UGL1; KDM5B demethylase, FDH-coupled NADH fluorescence (FDH is formaldehyde dehydrogenase); Potency, µM (doses to about 57.7 µM), actives largely listed as inhibitors; actives 2.6% (n = 220,000); AID 1347165; active = well fitted inhibition curve with a large enough effect; note: 0% is about no effect; nearly all actives have a fitted effect of over 70% in size
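Compound dilutions met 200 nM (final) KDM5BΔAP for 10 min at room temperature before substrate addition. The substrate mix held 12.5 µM H3K4me3 with cofactors 25 µM α-ketoglutarate and 50 µM Fe²⁺. NADH signal gain over 30 min defined activity.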
An asterisk follows results filed as active; i = inactive; ! = not confirmed by another sample. The entries come from a sample that favours hits as a whole. Potency is the fitted concentration of half-maximal effect.

SMILES	KDM5B inhibitor
COc1ccccc1CC(=O)N1CCCc2ncc(C(=O)NCCc3ccccc3)cc21	i
CC(C)NC(=O)CSCc1coc(-c2ccc(Cl)cc2)n1	i
COc1ccc(CN2CCC[C@H]2c2nc(-c3cncnc3N)no2)c(O)c1	32µM*
Cc1ccc(-c2cc(-c3ccc(C)c(C)c3)n(-c3ccc(C)c(C)c3)n2)cc1C	i
COc1ccccc1NC(=O)Cn1ccc2cc(Cl)ccc21	i
Nc1nc(C2CC(NC(=O)c3csc4c3CCCC4)C2)cc(=O)[nH]1 (centres undefined)	i
NCc1cccc(-c2ccc(F)cc2F)c1	i
CCSc1nc(N(CCO)CCO)c2sc3c(c2n1)COC(C)(C)C3	i
O=C1Nc2ccccc2CN(CC2CC2)C12CCNC2 (centres undefined)	i
COc1ccc2[nH]c3c(c2c1)CCNC31CCN(C(=O)c2ccco2)CC1	i
O=C(CNC(=O)N1CC(=O)Nc2ccccc21)Nc1ccc2c(c1)OCO2	i
N#Cc1cccc(NC(=O)Cn2ccn3nc4c(c3c2=O)CCCC4)c1	i
O=C(Nc1cccc(C(F)(F)F)c1)O[C@@H]1CO[C@H]2[C@@H]1OC[C@@H]2Nc1nccc(-c2ccccc2)n1	i
COC(=O)C1=C(C)OC(N)=C(C#N)C1c1cccc(C(F)(F)F)c1 (centres undefined)	i
CN(Cc1ccccc1)C(=O)c1nc2ccccn2c1CNCCOc1cccnc1	i
Cc1cc(C(C)(C)C)ccc1OCC(O)Cn1cnc2sccc2c1=O (centres undefined)	i
CN1CCOc2c(C(=O)NCCC(N)=O)cc(-c3ccccc3OC(F)(F)F)cc21	40µM*
COc1ccc(C(=O)N2CC(Oc3ccccc3-c3nc(-c4ccccc4)no3)C2)cc1	25µM*
CCn1nc(C(=O)N(C)Cc2ccccc2N2CCCC2)c2ccccc2c1=O	i
Cc1ccc(C)c(C(=O)NCc2nnc3cc(-c4nc(C5CC5)no4)ccn23)c1	14µM*
CCOC(=O)/C(C#N)=C/c1cccnc1	i
O=C(NCc1nnc2cc(-c3nc(C4CC4)no3)ccn12)c1ccncc1	28µM*
O=c1oc2ccc(Br)cc2cc1-c1nc(-c2cccs2)no1	i
COC(=O)[C@@H](C)NC(=O)NCCCCCO	i
CC(C)Cc1cc(C(=O)N2CCN(c3ccccc3)CC2)no1	i
SMILES	KDM5B inhibitor
COCc1nc2nc(-c3ccccc3)c(-c3ccc([S+](C)(=O)[O-])cc3)cc2n1C	35µM*
COc1ccc(C(=O)N2CCc3ccc(C(=O)NCc4ccccc4)cc32)cc1	i
N#Cc1ccc([S+](=O)([O-])N2CCC3(CC2)OCCN(CC2CCOCC2)C3=O)cc1	32µM*
Cc1nn(-c2ccccc2)nc1C(=O)N[C@H](C)c1onc(-c2cccnc2)c1C(=O)O	25µM*
O=C(NCC1CCOCC1)c1cnccn1	i
COc1ccc(-c2cc(N3CCC(NC(=O)c4cccs4)CC3)n[nH]2)cc1	i
O=C(COc1ccccc1)N[C@H]1CO[C@H]2[C@@H]1OC[C@@H]2Nc1nccc(-c2cccc(F)c2)n1	i
COc1ccc(C2CC(=O)C=C(Nc3ccc(F)cc3F)C2)cc1 (centres undefined)	i
N#CCC(=O)c1c[nH]c2ccccc12	i
Cc1cccc(OCC(=O)N2CCC3(CC2)CN(c2ncccn2)CC3CO)c1 (centres undefined)	20µM*
COCCNc1nc2cc(-c3nc(-c4cccnn4)no3)ccc2n1C	i
O=C(c1ccoc1)N1CCC(Oc2cccc(F)c2)C1 (centres undefined)	i
CC(C)CC(=O)Nc1ccccc1	i
CCc1ccc([S+](=O)([O-])c2nnn3c2nc(NCCCOC)c2ccccc23)cc1	89µM*
FC(F)(F)Oc1cccc(CN2CCC[C@H]2c2nc(-c3ccc(N4CCOCC4)nc3)no2)c1	28µM*
Cc1c2c(=O)n(-c3ccc(F)cc3)[nH]c2cc(=O)n1Cc1ccccc1	i
O=C(c1cc[nH]c(=O)c1)N1C[C@@H](COCC2CC2)[C@H](c2ccccn2)C1	28µM*
O=C(c1ccc2c(c1)OCO2)N1CCC2(C1)C(=O)N(c1ccccc1)c1ccccc12 (centres undefined)	i
COC(=O)CC(NC(=O)Nc1cccn2nc(C)nc12)c1ccccc1 (centres undefined)	i
COc1ccc(C=O)cc1CSc1ccc(C)cc1	i
O=C(NCc1ccc(C(F)(F)F)cc1F)[C@H]1CCC[C@@H](O)C1	i
CN(C)c1cccc(-c2nc(-c3nnn4c3COC(c3ccccc3Cl)C4)no2)c1 (centres undefined)	i
Cc1ccc2[nH]c(CSc3nnc(C)s3)cc(=O)c2c1	i
O=C(CSc1nc2c(c(=O)n1CCc1ccccc1)SCC2)Nc1ccc(C(F)(F)F)cc1	i
COCCN1C(=O)c2ccccc2C(C(=O)NCc2cccc(F)c2)C12CCCC2 (centres undefined)	i
SMILES	KDM5B inhibitor
O=C(Nc1ccc2n(c1=O)C[C@H]1C[C@@H]2CN(C(=O)COc2ccccc2)C1)c1ccccc1	i
CC(C1CC1)N(Cc1ccccc1)S(=O)(=O)c1cccc2nsnc12 (centres undefined)	i
COc1cc(F)cc(-c2cccc(COc3cnc4c(ccn4CC(=O)O)c3)c2)c1	35µM*
COc1ccccc1-c1cc2c(ccn2C)c(C(=O)NCc2cnccn2)n1	32µM*
CC1CCc2c(sc3ncnc(OCC(=O)NC(=O)Nc4ccc5c(c4)OCCO5)c23)C1 (centres undefined)	i
COc1ccc(-c2nc(CN3CCN(C(=O)Nc4ccccc4OC)CC3)c(C)o2)cc1	i
COc1cccc(NC(=O)C(C)Sc2ncnc3nc[nH]c23)c1 (centres undefined)	i
CN(Cc1cccs1)C(=O)/C=C/c1nc2ccccc2s1	i
NCCSCc1ccco1	i
O=C(COc1ccccc1)Nc1ccc([C@@H](O)[C@H]2COCC(=O)N2Cc2ccc(C(F)(F)F)cc2)cc1	i
COc1ccc(OCC2(C)COc3ccc(C(=O)NCCc4ccccc4)cc3N2)cc1 (centres undefined)	32µM*
CC(=O)Nc1ccc(S(=O)(=O)NC[C@@H]2C=C(C)[C@H](CC(=O)NCCN3CCOCC3)C[C@H]2C(C)C)cc1	i
Cc1ccccc1OCC(=O)Nc1c(N2CCCC2)c2ccccc2oc1=O	i
Cc1ccc(S(=O)(=O)Nc2ccc(-c3cn4ccsc4n3)cc2)cc1	i
O=C(CCc1ncc(-c2c(F)cccc2F)o1)NCC(=O)Nc1ccccc1Br	i
Cc1cccc(C(=O)N2CCOC(CCCc3ccccc3)C2)n1 (centres undefined)	i
Cc1cc2n(CC(O)COc3ccccc3)c(=O)c3ccccc3n2n1 (centres undefined)	i
O=C(Nc1ccc(-c2nnc3n2CCCC3)cc1)c1ccncc1	i
CC(Sc1nnc(Nc2ccccc2F)s1)C(=O)N1CCc2ccccc21 (centres undefined)	i
Cc1ncc(-c2ccc(S(=O)(=O)Nc3ccc(C)c(Cl)c3)cc2)o1	i
COc1cccc(NC(=O)C2(C)CCCc3cnc(N(C)C)nc32)c1 (centres undefined)	40µM*
O=C(NCCC12CC3CC(CC(C3)C1)C2)c1ccccc1Cl	i
O=C(CCC1CCCN(S(=O)(=O)c2ccccc2F)C1)NCCN1CCOCC1 (centres undefined)	20µM*
